From article PMC4336329 (PLoS ONE, 2015)
The whole screen tested about 310,000 compounds, of which about 2,200 (0.71%) showed an effect of 50% or more. The effect is printed as a negative number. Only a selection was taken, and strong results are over-represented in it overall.

Target: human ether-à-go-go-related gene (hERG) potassium channel (human, UniProt Q12809)
Assay: primary screen, population patch clamp on CHO cells stably expressing hERG; higher = less effect of the substance

Chain of human ether-à-go-go-related gene (hERG) potassium channel (Q12809 whole entry, looked up): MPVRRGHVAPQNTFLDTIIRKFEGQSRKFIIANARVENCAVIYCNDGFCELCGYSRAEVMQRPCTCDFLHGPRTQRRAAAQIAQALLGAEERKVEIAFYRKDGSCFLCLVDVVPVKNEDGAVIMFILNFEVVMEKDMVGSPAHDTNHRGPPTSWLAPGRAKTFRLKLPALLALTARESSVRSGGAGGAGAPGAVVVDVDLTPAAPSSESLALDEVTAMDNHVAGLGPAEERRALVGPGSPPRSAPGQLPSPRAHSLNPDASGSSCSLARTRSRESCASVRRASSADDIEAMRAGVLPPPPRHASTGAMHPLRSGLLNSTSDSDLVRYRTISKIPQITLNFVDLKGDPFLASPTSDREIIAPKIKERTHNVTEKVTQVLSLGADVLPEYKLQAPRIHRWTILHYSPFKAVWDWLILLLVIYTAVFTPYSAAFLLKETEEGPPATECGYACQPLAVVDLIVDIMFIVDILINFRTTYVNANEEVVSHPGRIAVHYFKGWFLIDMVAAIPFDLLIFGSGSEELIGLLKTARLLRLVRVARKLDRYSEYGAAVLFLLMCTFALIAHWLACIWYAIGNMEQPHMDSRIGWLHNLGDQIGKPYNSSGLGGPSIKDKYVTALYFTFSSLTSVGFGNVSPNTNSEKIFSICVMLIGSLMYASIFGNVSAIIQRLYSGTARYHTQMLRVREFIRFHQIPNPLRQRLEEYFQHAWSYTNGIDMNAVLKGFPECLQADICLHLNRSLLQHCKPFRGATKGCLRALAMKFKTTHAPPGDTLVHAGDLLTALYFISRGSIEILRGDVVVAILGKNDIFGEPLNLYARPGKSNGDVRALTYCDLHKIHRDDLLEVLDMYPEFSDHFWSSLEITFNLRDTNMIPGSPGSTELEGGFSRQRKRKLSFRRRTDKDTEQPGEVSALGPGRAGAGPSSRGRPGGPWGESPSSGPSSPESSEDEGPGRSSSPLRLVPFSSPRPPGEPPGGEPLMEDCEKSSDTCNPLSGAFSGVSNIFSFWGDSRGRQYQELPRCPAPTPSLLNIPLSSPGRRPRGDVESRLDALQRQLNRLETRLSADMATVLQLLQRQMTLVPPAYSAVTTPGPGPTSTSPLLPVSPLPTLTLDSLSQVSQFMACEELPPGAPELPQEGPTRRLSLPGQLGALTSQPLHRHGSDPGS

Compound	hERG current change (%, negative = inhibition) at 1uM [%]
CCOC(=O)N1CCN(C(=O)CSc2ccc3nnc(-c4ccccn4)n3n2)CC1	2.22
CC1CN(C)C(C)C/C1=N/Oc1ccccc1[N+](=O)[O-].Cl (stereo not drawn)	2.66
O=C(O)c1cccc(-n2cc(-c3cccc(C(F)(F)F)c3)cn2)c1	4.88
COc1ccc(C2CC(C(F)(F)F)n3nc(C(=O)N(C)Cc4cn(C)nc4C)c(Cl)c3N2)cc1 (stereo not drawn)	-3.33
O=C(/C=C/c1ccco1)Nc1cccc(S(=O)(=O)N2CCOCC2)c1	-5.85
CCn1c(/C=C/N(C(C)=O)c2ccccc2)[n+](CC)c2ccc(Cl)cc21.[I-]	5.77
Cc1cc(C)nc(-n2ncc3c2CC(C)CC3=O)n1 (stereo not drawn)	11.4
CCN1CCN(c2ccc(S(=O)(=O)N3CCCCC3)cc2NC(=O)c2ccc(F)cc2)CC1	-16.7
CCN(CC)CCN1C(=O)Cn2c(C)c(C)c3cccc1c32.Cl	-12.2
CN1C(=O)C(=Cc2ccccc2OS(=O)(=O)c2ccccc2)C(=O)N(C)C1=O	9.02
C=CC[C@@H](C)CC(=O)C(CCCN=[N+]=[N-])SOOc1ccccc1 (stereo partly drawn)	11.2
CCCn1nc(C(=O)Nc2ccc(N3CCOCC3)cc2)c2ccccc2c1=O	1.6
Cc1ccc(C)c(OCC(O)CN2CCC(Cc3ccccc3)CC2)c1.Cl (stereo not drawn)	-43.1
CN(C(=O)CSc1nnc(CNC(=O)c2ccccc2)o1)c1ccccc1	1.84
Cl.O=S(=O)(c1ccc2ccccc2c1)N(CC(O)CN1CCOCC1)c1ccccc1 (stereo not drawn)	-21.2
N=c1c2c(ncn1CCCO)Oc1cc(O)ccc1C2c1ccccc1 (stereo not drawn)	0.259
Cc1sc2ncnc(N3CCC(C(=O)N(C)CC(=O)Nc4ccccc4Cl)CC3)c2c1C	-30
COc1ccc(N(CC(O)CN2CCCCC2)S(=O)(=O)c2ccc(C)cc2)cc1 (stereo not drawn)	-82.9
COc1cc2c(c(OC)c1OC)-c1c(cc3c(c1OC)OCO3)C[C@H](C)[C@@](C)(O)C2	17.5

Compound	hERG current change (%, negative = inhibition) at 1uM [%]
Br.CCn1c(=N)n(CC(=O)c2ccc(OC)cc2)c2ccccc21	-0.629
CC1CCN(CCOc2ccccc2-c2ccccc2)CC1.O=C(O)C(=O)O	-8.4
O=C(Cn1cnc2c(NC(=O)OCc3ccccc3)ncnc21)NCc1ccccn1	0.393
O=C(C1CCCCC1)N1CCN(c2ccnc3cc(Cl)ccc23)CC1	-27.1
CCOC(=O)C1(Cc2cccc(F)c2)CCN(CCCn2cccn2)CC1	-51.2
O=C(N/C(=C\c1cccs1)C(=O)N1CCOCC1)c1cccs1	6.69
CC(C)OC(=O)c1ccc(NC(=O)c2ccco2)cc1	6.19
COc1ccc2c(CN3CC=C(c4ccccc4)CC3)cc(=O)oc2c1	13.1
O=C(C/C(=N\NC(=O)c1ccccc1Br)C(F)(F)F)c1cccs1	3.65
COCCN1Cc2cc3cc(C)ccc3nc2SC1=Nc1ccc(OC)cc1	9.8
CCCCCCCN1C(Nc2ccccc2)=NC[C@@H]1Cc1ccccc1	-79.6
CCCN1C2CCCC1CC(NC(=O)c1ccc(F)cc1)C2 (stereo not drawn)	-29.7
O=C(N/N=C1\CCCc2ccccc21)c1cccc(Br)c1	9.96
O=C(CN1C(=O)/C(=C2\SC(=S)N(CCS(=O)(=O)O)C2=O)c2ccccc21)Nc1cccc(Br)c1	-52.8
CC(=O)c1ccc(N2CCN(C(=O)COc3ccc(F)cc3)CC2)c(F)c1	-62.7
Cc1cccc(NCc2nc3ccccc3n2Cc2ccccc2)c1	12
CCn1c2ccccc2c2cc(NC(=O)CSc3nnnn3-c3ccccc3)ccc21	9.35
Cc1cnc(C(=O)OCC(=O)Nc2cc(S(=O)(=O)N3CCCCC3)ccc2Cl)cn1	19.4
CCc1ccc(NC(=O)CN2CCC(C(=O)c3ccc(OC)cc3)CC2)cc1	-3.64

Compound	hERG current change (%, negative = inhibition) at 1uM [%]
COc1ccccc1Nc1nc(N)nc(CN(C)C2CCCCC2)n1	-11.7
COc1ccc(-c2cc(C(=O)NCCc3ccc(S(N)(=O)=O)cc3)c3ccccc3n2)cc1	11.6
O=C(NCCS(=O)(=O)N1CCC2(CC1)OCCO2)c1ccc(F)cc1	13.2
CCOC(=O)Cn1nnnc1C(CC)N(Cc1ccccc1)Cc1cc2cc(C)ccc2[nH]c1=O (stereo not drawn)	-2.05
O=S(=O)(c1ccc(=S)[nH]c1)N1CCCCC1	16.8
CN1CCN(C(CNS(=O)(=O)c2ccc(Br)cc2)c2ccc3c(c2)OCO3)CC1 (stereo not drawn)	-59.5
CCN(CC)S(=O)(=O)c1cccc(C(=O)NCCc2ccccc2)c1	-5.67
O=c1c2cc(NC(=S)NCCN3CCCCCC3)ccc2nc2n1CCCCC2	7.57
CCCCCCn1c(N2CCN(c3ccccc3)CC2)nc2c1c(=O)[nH]c(=O)n2C	-20.5
CC(C)N1CCN(Cc2cccn2-c2ccccn2)CC1CCO (stereo not drawn)	-16
CCOc1ccc(NC(=O)CN2CCN(CC(=O)Nc3ccc(Cl)c(C(F)(F)F)c3)CC2)cc1	-6.47
O=C1N(Cc2cccnc2)C[C@@H]2C[C@@H](c3cccc(OC4CCCC4)c3)N3CCC[C@@]123	-53.3
Cc1ccc(C)c(OCCC(=O)NNC(=O)c2ccccc2)c1	10.8
CN(C)S(=O)(=O)N1CCN(c2ccc([N+](=O)[O-])cc2)CC1	-60.5
CCN(C(=O)CSc1nc2cc(Cl)ccc2c(=O)n1Cc1ccco1)C1CCS(=O)(=O)C1 (stereo not drawn)	-70.2
O=C(O)C(=O)O.O=C(c1ccccc1)c1ccc(OCCCN2CCCC2)cc1	-29.9
COc1ccc(C(=O)N2CCN(c3ccccn3)CC2)cc1	6.53
Cc1ccc2nc(SCC(=O)NC3CCCCC3)nc(=O)n2c1	-4.63
Cc1ccc(S(=O)(=O)NCc2ccc(C(=O)NCCCN3CCC(Cc4ccccc4)CC3)cc2)cc1	-52.4
